Data: PubChem BioAssay (NCATS)
A number with no mark means an inactive call. Inconclusive results are not listed. Calls of active or inactive are those of the source. Unless noted, the call rests on the fitted dose curve; in most records, active means well fitted curve in either direction with a large enough effect (not every such curve was filed as active); inconclusive means small, poorly fitted or top-dose-only effect, or another doubt; inactive means flat fitted curve, though single readings scatter.

Assays:
[1] = target: Lysosomal acid glucosylceramidase (Homo sapiens) (UniProt P04062); assay: Glucocerebrosidase-p2 (AID 348; in the data active means potency below about 10 µM; further: potency means the concentration at half of the fitted maximal effect); conditions: purified GBA, blue fluorogenic substrate, 40 min
Outline: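 Compounds titrated from 0.6 nM upwards against 0.2 nM enzyme in pH 5.9 citric acid/KH2PO4, taurocholate, tween-20; blue fluorogenic substrate 80 uM, 40 min room temperature, stopped and read Ex 365/Em 440 for AC50.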

[2] = AP1 Signaling Pathway (AID 357); conditions: ME-180 AP-1-bla reporter, EGF-induced, beta-lactamase ratio, 5 h; at 7.69 µM (top of the series) unless noted;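 further: ME-180 reporter cells stimulated with EGF at its EC50 level; on the % scale 0 is the no-effect control and ±100 the full control effect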
Outline: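 AP-1-bla ME-180 cells, Opti-MEM + 0.5% dialyzed FBS, plated overnight 37 °C. Cpd titration + EC50 EGF, 5 h 37 °C. CCF4 2.5 h RT; ex 405, em 460/530 ratio → %activity, AC50.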

[3] = target: Cytochrome P450 1A2 (Homo sapiens) (UniProt P05177); assay: p450-cyp1a2 (AID 410; calls by dose curve; further: potency means the concentration at half of the fitted maximal effect;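 on activity change, negative = inhibition: -100% = full effect of reference inhibitor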); conditions: recombinant CYP1A2, luciferin-ME demethylation, luminescence; series mostly up to 57 µM
Outline: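 Inhibition was calculated relative to 57 uM furafylline (full inhibition). The reaction used human CYP1A2 at 20nM with Luciferin-ME at its Km, 100uM, driven by an NADPH-regenerating system for 60 min at room temperature.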

[4] = NFAT Signaling Pathway (AID 444); conditions: Jurkat NFAT-bla M1, carbachol, beta-lactamase ratio, 5 h; at 7.69 µM (top of the series) unless noted;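 further: carbachol stimulus at about its EC50 of 1 µM final; on the % scale 0 is the no-effect control and ±100 the full control effect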
Outline: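 Read-out: CCF4 FRET ratio (460 nm/530 nm) after 1 h RT dye loading, used for %activity and AC50 from titration series. Cells: Jurkat NFAT-β-lactamase/M1 line, treated with compound plus 1 uM carbachol for 5 h, 37 °C.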

[5] = Stat Signaling Pathway (AID 446); conditions: ME-180 SIE beta-lactamase reporter, IL-6 stimulated, 5 h; at 7.69 µM (top of the series) unless noted;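 further: ME-180 cervical cancer cells given 40 pM IL-6 alongside compound; SIE-controlled beta-lactamase reporter measured as 460/530 nm FRET emission ratio; on the % scale 0 is the no-effect control and ±100 the full control effect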
Outline: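 Reporter line: ME-180 cervical carcinoma, SIE-beta-lactamase. Treatment: compound with 40 pM IL-6, 5 hrs, 37 C, in low-serum OPTI-MEM with 10 mM HEPES pH 7.3. Detection: 460/530 nm fluorescence.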

[6] = target: Glucocorticoid receptor (Homo sapiens) (UniProt P04150); assay: GR-GFP Redistribution (AID 450;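 active means compounds whose dose series gives a full or clear partial fitted curve of increased nuclear translocation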; further: potency means the concentration at half of the fitted maximal effect); conditions: U2OS GR-GFP nuclear translocation, laser cytometry, 2 h
[7] = target: Glucocorticoid receptor (Homo sapiens) (UniProt P04150); assay: GR-EFC Redistribution (AID 451; calls by dose curve; further: potency means the concentration at half of the fitted maximal effect); conditions: CHO-K1 GR-EFC translocation, beta-gal luminescence, 2 h
Outline: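 Translocation of GR-ED fusion to nuclear EA restores b-gal, read by luminescence after 1 h room-temperature detection. Engineered CHO-K1 biosensor cells, 1,000/well, exposed 2 h at 37 C to titrations up to 46 uM final.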

[8] = target: Mitogen-activated protein kinase 10 (Mus musculus) (UniProt Q61831); assay: JNK3 AlphaScreen Assay (AID 530); conditions: JNK3 lysate, c-Jun phosphorylation; series mostly up to 57.1 µM;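 further: kinase came from lysate of stimulated human HepG2 cells; signal reports phosphorylation of biotinylated GST-cJun 1-79 at Ser73 with 10 µM ATP; on the % scale 0 is the no-effect control and ±100 the full control effect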
Outline: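 Room-temperature AlphaScreen kinase assay; pre-activated HepG2 lysate as JNK3 source, biotin-GST-cJun(1-79) substrate, 10 uM ATP, compound 15 min preincubation.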

[9] = target: Cytochrome P450 3A4 (Homo sapiens) (UniProt P08684); assay: qHTS Assay for Inhibitors and Substrates of Cytochrome P450 3A4 (AID 884; active means well fitted curve in the direction sought with a large enough effect; an effect the other way counts as inactive or inconclusive; further: potency means the concentration at half of the fitted maximal effect; nearly all actives have a fitted effect of over 50% in size); conditions: recombinant CYP3A4, Luciferin-PPXE luminescence; series mostly up to 57.1 µM
Outline: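 20 nM human CYP3A4 with 25 uM Luciferin-PPXE (at KM) in 200 mM KPO4, preincubated 10 min with compound; NADPH regeneration started a 60 min RT reaction. Luciferin detected by luminescence, normalized to 57 uM ketoconazole as full inhibition.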

[10] = target: Cytochrome P450 3A4 (Homo sapiens) (UniProt P08684); assay: qHTS Assay for Activators of Cytochrome P450 3A4 (AID 885; active means well fitted curve in the direction sought with a large enough effect; an effect the other way counts as inactive or inconclusive; further: nearly all actives have a fitted effect of over 65% in size); conditions: recombinant CYP3A4, Luciferin-PPXE luminescence, 60 min; series mostly up to 57.1 µM
Outline: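 Signal was normalized against complete inhibition by 57 uM ketoconazole. The reaction used 20nM CYP3A4 with 25uM Luciferin-PPXE, 10-min compound preincubation and a 60-min NADPH-supported step at RT.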

[11] = Primary qHTS for small molecule stabilizers of the endoplasmic reticulum resident proteome: Secreted ER Calcium Modulated Protein (SERCaMP) assay (AID 1508630; active means well fitted curve in the direction sought with a large enough effect; an effect the other way counts as inactive or inconclusive; further: on the % scale 0 is the no-effect control and ±100 the full control effect); conditions: SH-SY5Y GLuc-SERCaMP (Gaussia luciferase released on ER calcium loss) secretion, thapsigargin, luminescence; series mostly up to 38.4 µM
Outline: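 GLuc-SERCaMP-expressing SH-SY5Y cells, pretreated 16 h with compound, are challenged with thapsigargin to empty ER calcium stores; after 4 h, coelenterazine is added directly to the medium and luminescence is imaged.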

[12] = target: Cytochrome P450 2C19 (Homo sapiens) (UniProt P33261); assay: qHTS Assay for Inhibitors and Substrates of Cytochrome P450 2C19 (AID 899; active means well fitted curve in the direction sought with a large enough effect; an effect the other way counts as inactive or inconclusive; further: potency means the concentration at half of the fitted maximal effect; nearly all actives have a fitted effect of over 60% in size); conditions: recombinant CYP2C19, luciferin-H EGE luminescence; series mostly up to 57.1 µM
Outline: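 Luminescence readout of luciferin formed from 10uM Luciferin-H EGE (KM level) by 5 nM CYP2C19 in 50mM KPO4. 60 min NADPH-driven reaction at 37C after 10 min compound preincubation; data scaled to 57uM ketoconazole inhibition.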

[13] = target: 3',5'-cyclic-AMP phosphodiesterase 4B (Homo sapiens) (UniProt Q07343); assay: qHTS Assay for Inhibitors of PDE-IV (AID 607; active means well fitted activation curve with a large enough effect in the main read-out, with a control signal flat, not every such curve was filed as active; further: % of control where 0% means no effect); conditions: HEK293 ACTOne CNG channel cells, membrane potential fluorescence; series mostly up to 22.9 µM
Outline: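 Cell-based read-out of cAMP via a modified cyclic nucleotide-gated channel and membrane potential dye (535/590 nm) in HEK293 cells expressing PDE4 endogenously. Compounds tested up to 22.9 uM final; 100 uM RO 20-1724 reference.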

[14] = target: Ubiquitin carboxyl-terminal hydrolase 1 (Homo sapiens) (UniProt O94782); assay: Inhibitors of USP1/UAF1: Pilot qHTS (AID 504865; active means well fitted curve in the direction sought with a large enough effect; an effect the other way counts as inactive or inconclusive;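 further: rhodamine fluorescence freed from ubiquitin-rhodamine substrate followed over time; top concentration of the series differs between compounds; on the % scale 0 is the no-effect control and ±100 the full control effect; nearly all actives have a fitted effect of over 35% in size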); conditions: purified USP1/UAF1, Ub-rhodamine cleavage fluorescence; series mostly up to 54.9 µM
Outline: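 USP1/UAF1 complex (1nM) preincubated with compound 15 min at room temperature, then Ub-Rho substrate (150nM final) added. Fluorescence read kinetically at 480/540 nm, 6 reads every 60 seconds. Buffer: 50mM HEPES pH 7.8, 0.5mM EDTA, 0.1 mg/ml BSA, 1mM TCEP, 0.01% Tween-20.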

[15] = Confirmation and Secondary Assay for Modulators of Hemoglobin Beta Chain Splicing at IVS2 654 locus (AID 910; active means well fitted curve in the direction sought with a large enough effect; an effect the other way counts as inactive or inconclusive;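 further: HeLa cells stably carrying EGFP split by mutant beta-globin IVS2-654 intron; per-well total GFP intensity by laser scanning cytometry after 2-day treatment; % of control where 0% means no effect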); conditions: HeLa EGFP-654 splicing reporter, GFP fluorescence, 48 h; series mostly up to 38.3 µM
Outline: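 Readout: per-well total peak green fluorescence (488 nm ex, 500–520 nm em) from objects 5–250 µm, reflecting correct splicing of an EGFP-654 reporter. Compounds were applied for 2 days at 37 °C to overnight-plated HeLa EGFP-654 cells; controls were DMSO and 500 nM IVS2-654 PNA.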

[16] = qHTS Assay for Identification of Small Molecule Agonists for Hypoxia Response Element Signaling Pathway (AID 914; active means well fitted activation curve with a large enough effect in the signal ratio, with a control signal flat, not every such curve was filed as active; the % refers to the signal ratio; further: % of control where 0% means no effect); conditions: ME-180 (cervical carcinoma) HRE-bla reporter, beta-lactamase ratio, CoCl2, 17 h; activation: stronger effect = higher value
Outline: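 AC50 values come from titration-series %Activity, taken as the 460/530nm ratio of CCF4 fluorescence (excitation 405nm). CellSensor HRE-bla ME-180 cells were treated 17 hours at 37 C with compound plus an EC50 level of CoCl2.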

[17] = Confirmation and Secondary Assay for Modulators of Hemoglobin Beta Chain Splicing at IVS2 705 locus (AID 930; active means well fitted curve in the direction sought with a large enough effect; an effect the other way counts as inactive or inconclusive;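 further: HeLa cells stably expressing the EGFP-705 splicing reporter; % of control where 0% means no effect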); conditions: HeLa EGFP-705 splicing reporter, GFP fluorescence, 48 h; series mostly up to 38.3 µM
Outline: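 Restored EGFP fluorescence after 2-day compound exposure reports splicing correction in IVS2-705 EGFP reporter HeLa cells; positive control was 500 nM splice-blocking PNA oligo. Signal measured as well total peak GFP intensity (488 nm excitation).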

Cytochrome P450 3A4 (Homo sapiens), sequence (P08684 whole entry, looked up): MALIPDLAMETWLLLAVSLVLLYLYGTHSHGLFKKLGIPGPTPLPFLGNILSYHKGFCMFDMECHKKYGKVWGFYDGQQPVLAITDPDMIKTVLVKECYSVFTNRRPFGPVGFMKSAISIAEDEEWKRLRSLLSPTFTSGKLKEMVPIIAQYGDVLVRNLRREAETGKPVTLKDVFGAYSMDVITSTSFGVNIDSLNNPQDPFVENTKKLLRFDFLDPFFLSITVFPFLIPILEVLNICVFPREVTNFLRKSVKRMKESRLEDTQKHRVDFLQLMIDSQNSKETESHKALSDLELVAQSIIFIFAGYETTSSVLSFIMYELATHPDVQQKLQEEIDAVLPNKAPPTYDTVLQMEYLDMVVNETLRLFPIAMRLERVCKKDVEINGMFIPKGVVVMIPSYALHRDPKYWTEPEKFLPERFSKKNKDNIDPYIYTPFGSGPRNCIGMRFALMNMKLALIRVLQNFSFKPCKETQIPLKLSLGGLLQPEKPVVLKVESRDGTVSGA
Cytochrome P450 1A2 (Homo sapiens), sequence (P05177 whole entry, looked up): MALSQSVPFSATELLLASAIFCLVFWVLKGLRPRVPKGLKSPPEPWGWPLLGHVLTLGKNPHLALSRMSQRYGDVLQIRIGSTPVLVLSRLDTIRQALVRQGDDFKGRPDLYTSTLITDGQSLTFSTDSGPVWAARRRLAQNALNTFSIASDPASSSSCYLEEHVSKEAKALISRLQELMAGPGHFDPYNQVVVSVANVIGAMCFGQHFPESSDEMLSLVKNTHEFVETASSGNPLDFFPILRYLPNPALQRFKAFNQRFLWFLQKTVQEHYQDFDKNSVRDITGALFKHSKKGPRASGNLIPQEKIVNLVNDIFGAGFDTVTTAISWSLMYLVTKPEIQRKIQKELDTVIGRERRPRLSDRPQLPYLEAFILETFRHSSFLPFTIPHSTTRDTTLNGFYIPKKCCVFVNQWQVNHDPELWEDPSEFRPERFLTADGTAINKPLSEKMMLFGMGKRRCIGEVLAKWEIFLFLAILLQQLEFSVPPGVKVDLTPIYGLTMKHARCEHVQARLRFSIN
Lysosomal acid glucosylceramidase (Homo sapiens), sequence (P04062 whole entry, looked up): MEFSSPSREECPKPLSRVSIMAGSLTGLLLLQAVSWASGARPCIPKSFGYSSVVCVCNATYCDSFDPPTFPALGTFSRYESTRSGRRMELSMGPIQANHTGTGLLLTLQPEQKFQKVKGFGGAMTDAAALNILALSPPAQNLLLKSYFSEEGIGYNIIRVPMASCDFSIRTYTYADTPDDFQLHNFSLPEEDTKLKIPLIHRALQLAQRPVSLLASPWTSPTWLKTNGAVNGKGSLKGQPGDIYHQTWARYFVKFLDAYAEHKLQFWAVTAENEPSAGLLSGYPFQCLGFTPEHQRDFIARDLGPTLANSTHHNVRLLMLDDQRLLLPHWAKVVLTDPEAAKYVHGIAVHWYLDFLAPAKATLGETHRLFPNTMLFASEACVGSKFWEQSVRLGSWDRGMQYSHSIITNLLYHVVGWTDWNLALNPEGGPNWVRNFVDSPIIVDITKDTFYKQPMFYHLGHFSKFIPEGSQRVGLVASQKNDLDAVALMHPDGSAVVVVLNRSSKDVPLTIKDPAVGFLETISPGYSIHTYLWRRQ
3',5'-cyclic-AMP phosphodiesterase 4B (Homo sapiens), sequence (Q07343 whole entry, looked up): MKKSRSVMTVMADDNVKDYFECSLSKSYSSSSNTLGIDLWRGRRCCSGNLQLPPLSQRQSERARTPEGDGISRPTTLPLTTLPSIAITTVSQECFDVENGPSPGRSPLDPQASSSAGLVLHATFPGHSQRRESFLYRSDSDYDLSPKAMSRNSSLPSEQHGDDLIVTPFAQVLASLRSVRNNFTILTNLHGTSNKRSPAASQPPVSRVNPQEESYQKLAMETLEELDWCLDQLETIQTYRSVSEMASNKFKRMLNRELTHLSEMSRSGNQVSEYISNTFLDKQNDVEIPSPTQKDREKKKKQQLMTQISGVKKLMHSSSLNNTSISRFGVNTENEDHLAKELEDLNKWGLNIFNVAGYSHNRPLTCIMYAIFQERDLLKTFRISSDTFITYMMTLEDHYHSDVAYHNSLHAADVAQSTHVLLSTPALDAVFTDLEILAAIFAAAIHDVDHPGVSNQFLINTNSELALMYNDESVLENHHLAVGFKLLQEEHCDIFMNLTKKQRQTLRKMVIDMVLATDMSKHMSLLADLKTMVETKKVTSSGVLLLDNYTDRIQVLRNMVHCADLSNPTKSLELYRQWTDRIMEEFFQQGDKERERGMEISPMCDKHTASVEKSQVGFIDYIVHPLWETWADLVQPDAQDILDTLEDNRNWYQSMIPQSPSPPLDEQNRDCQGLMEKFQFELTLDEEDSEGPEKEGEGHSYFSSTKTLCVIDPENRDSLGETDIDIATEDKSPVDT
Glucocorticoid receptor (Homo sapiens), sequence (P04150 whole entry, looked up, the tested form may be a part): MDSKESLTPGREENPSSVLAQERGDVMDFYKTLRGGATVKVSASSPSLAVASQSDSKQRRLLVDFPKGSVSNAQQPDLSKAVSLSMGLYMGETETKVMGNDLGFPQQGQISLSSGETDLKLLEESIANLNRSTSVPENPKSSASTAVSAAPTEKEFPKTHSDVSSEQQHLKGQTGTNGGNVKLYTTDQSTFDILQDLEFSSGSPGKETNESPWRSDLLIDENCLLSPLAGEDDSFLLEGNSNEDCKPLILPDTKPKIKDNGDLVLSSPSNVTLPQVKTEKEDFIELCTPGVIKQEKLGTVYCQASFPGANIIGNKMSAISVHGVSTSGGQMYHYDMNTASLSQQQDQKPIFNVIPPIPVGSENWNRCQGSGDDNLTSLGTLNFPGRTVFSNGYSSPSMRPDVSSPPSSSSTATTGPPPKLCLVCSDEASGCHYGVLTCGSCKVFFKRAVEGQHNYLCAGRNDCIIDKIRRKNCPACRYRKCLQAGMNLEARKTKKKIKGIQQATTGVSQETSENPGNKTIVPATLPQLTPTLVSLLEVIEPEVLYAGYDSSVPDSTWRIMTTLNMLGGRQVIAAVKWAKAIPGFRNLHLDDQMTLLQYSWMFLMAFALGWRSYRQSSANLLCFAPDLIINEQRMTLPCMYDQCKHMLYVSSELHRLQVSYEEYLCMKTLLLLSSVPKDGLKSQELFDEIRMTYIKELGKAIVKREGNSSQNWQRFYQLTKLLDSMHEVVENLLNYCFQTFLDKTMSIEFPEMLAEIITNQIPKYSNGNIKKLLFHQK
Cytochrome P450 2C19 (Homo sapiens), sequence (P33261 whole entry, looked up): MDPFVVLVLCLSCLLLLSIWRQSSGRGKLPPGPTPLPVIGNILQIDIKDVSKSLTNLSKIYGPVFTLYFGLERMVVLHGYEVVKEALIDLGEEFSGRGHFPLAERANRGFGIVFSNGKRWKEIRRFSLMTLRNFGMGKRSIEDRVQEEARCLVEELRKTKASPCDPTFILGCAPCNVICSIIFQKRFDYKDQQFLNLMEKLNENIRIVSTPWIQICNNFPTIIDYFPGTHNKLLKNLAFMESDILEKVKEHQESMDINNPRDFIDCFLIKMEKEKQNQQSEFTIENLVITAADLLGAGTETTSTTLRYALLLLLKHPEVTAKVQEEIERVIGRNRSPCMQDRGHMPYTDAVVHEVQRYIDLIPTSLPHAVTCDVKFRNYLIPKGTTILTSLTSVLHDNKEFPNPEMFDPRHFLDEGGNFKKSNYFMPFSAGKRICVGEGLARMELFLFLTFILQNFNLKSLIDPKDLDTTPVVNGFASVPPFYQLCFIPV
Ubiquitin carboxyl-terminal hydrolase 1 (Homo sapiens), sequence (O94782 whole entry, looked up): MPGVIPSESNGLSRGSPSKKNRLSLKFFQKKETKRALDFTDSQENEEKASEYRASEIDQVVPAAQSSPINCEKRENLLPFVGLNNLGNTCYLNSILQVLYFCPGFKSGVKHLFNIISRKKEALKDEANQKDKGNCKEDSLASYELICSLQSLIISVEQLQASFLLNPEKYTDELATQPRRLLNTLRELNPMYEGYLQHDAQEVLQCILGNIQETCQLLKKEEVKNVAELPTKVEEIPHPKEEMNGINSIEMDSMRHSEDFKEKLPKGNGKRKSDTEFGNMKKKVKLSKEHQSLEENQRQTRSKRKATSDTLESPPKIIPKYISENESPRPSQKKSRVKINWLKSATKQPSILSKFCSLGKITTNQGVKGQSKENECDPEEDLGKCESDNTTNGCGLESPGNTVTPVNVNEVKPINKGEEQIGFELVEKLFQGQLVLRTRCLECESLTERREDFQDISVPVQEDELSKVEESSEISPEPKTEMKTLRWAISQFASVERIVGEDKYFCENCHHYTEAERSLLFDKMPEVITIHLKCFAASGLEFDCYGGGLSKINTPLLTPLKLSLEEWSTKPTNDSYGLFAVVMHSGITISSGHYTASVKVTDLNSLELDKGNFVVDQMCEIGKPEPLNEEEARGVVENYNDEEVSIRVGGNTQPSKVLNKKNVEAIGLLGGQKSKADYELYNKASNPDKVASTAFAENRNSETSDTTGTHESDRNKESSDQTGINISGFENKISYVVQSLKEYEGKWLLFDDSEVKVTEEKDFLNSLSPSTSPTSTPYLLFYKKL

Compound	Potency [1]	activity change, negative = inhibition [2]	Potency [3]	activity change, negative = inhibition [4]	activity, negative = inhibition [5]	Potency [6]	Potency [7]	Potency [8]	Potency [9]	Potency [10]	outcome [11]	Potency [12]	Potency [13]	Potency [14]	Potency [15]	activation [16]	outcome [17]
O=c1cnc2cnc(OCc3ccccc3)nc2n1Cc1ccc(F)cc1	> 11.4 µM	-29.4%	12.6 µM (active)	-14.6%	-21.4%	> 9.22 µM	> 46 µM	inactive	5.01 µM (active)	inactive	inactive	–	–	–	–	–	–
COc1ccc(CNc2ncncc2-c2ccc(N(C)C)cc2)c(OC)c1	> 11.4 µM	-8.89%	0.631 µM (active)	1.33%	0.205%	> 46 µM	> 46 µM	inactive	0.199 µM (active)	inactive	inactive	1.58 µM (active)	–	–	–	–	–
O=S(=O)(c1ccccc1)N1CCC2(CC1)CN(Cc1nccs1)C2	> 11.4 µM	11.1%	inactive	-29.2%	9.77%	–	> 46 µM	inactive	–	–	inactive	–	inactive	–	–	–	–
CC(=O)N1CCC2(CC1)CCN(c1ccc(-c3ccccc3)cc1)CC2	> 11.4 µM	47.5%	10 µM (active)	-28%	-16.9%	–	> 46 µM	inactive	–	–	inactive	–	inactive	–	–	–	–
O=C(c1csnn1)N1CCC2(CCN(Cc3nccs3)CC2)CC1	> 11.4 µM	-7.97%	inactive	-13.7%	-2.3%	–	> 46 µM	inactive	–	–	inactive	–	inactive	–	–	–	–
CC(C)NC(=O)N1CCC2(CC1)CCN(C(=O)c1cccn1C)CC2	> 11.4 µM	15.2%	inactive	7.13%	2.35%	–	> 46 µM	inactive	–	–	inactive	–	inactive	–	–	–	–
c1ccc(CNc2cc(-c3ccoc3)ncn2)cc1	> 11.4 µM	-7.43%	25.1 µM (active)	-2.19%	-2.59%	> 46 µM	–	inactive	–	inactive	inactive	–	inactive	inactive	–	–	–
Cc1cccc(CNc2ncncc2-c2cccc(NS(C)(=O)=O)c2)c1	> 11.4 µM	-5.04%	12.6 µM (active)	8.42%	0.163%	–	> 46 µM	inactive	–	inactive	inactive	6.31 µM (active)	inactive	inactive	inactive	3.55%	inactive
